Potency and affinity values are given separately. Active and inactive are the calls of the source. Cut-off not given; nearly all actives show IC50 up to about 0.91 µM.
What follows are compounds tested against Calcium-dependent protein kinase 4 (Plasmodium falciparum (isolate 3D7)) (UniProt Q8IBS5) (assay: PfCDPK4 kinase inhibitors, biochemical, TCAMS library (AID 1159588)). Conditions: recombinant PfCDPK4, Kinase-Glo ATP depletion luminescence.
Chain of Calcium-dependent protein kinase 4 (Plasmodium falciparum (isolate 3D7)) (Q8IBS5 whole entry, looked up): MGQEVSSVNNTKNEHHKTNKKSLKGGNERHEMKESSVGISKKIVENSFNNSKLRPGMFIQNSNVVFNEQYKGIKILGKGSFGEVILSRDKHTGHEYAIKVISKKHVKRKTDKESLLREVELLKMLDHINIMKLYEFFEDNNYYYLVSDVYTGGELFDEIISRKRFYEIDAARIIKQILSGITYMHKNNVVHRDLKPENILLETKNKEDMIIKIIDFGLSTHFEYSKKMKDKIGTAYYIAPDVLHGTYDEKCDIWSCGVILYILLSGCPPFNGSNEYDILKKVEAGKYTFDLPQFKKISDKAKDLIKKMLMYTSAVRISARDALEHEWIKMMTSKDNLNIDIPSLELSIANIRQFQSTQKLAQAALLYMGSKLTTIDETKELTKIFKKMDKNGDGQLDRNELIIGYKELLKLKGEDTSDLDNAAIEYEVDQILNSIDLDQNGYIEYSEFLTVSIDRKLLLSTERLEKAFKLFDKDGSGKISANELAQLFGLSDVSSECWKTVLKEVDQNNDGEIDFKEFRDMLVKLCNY

outcome, inactive:
Cn1cncc1C(=O)Nc1cccc(-c2ccc(-c3nc4ccccc4[nH]3)cc2)c1, CNS(=O)(=O)Cc1ccc(Nc2nccc(Nc3cccc4c3cnn4C(=O)Nc3ccccc3)n2)cc1, Cc1nc(N)nc(N)c1-c1ccc(Br)c([N+](=O)[O-])c1, O=C(Nc1ccc(Cl)cc1)c1ccc(CN2CCCN(CC3CCCCC3)CC2)cc1, CCNc1cc(C(=O)N[C@@H](Cc2ccccc2)[C@H](O)CN[C@H](C)C(C)(C)C)cc(N2CCCCS2(=O)=O)c1, CC(=O)Nc1cccc(-c2cnc(N)c3cc(-c4ccc5c(c4)OCO5)ccc23)c1, CCCCCCCN1CC[C@@H](CCCc2ccnc3ccc(OCCC4CCNCC4)cc23)[C@@H](CC)C1, CC1(C)N=C(N)N=C(N)N1OCCSCc1cc(Cl)sc1Cl, Cc1cc(N[C@@H](CC(C)C)C(=O)Nc2ccccc2)nc(NCCc2ccccc2)n1, CN1CCN(CCCN(Cc2csc(-c3ccc(CNCc4ccccc4)cc3)n2)C(=O)c2cc(F)cc(F)c2)CC1, COCCN1CCC(CNCC(C)(C)c2nc(-c3ccc(Cl)c(O)c3)c(-c3ccncc3)[nH]2)CC1, O=C(NC1CCN(CCC(NC(=O)c2ccccc2)c2ccc(Cl)c(Cl)c2)CC1)c1ccc(Cl)cc1 (stereo not given), O=C(NCc1cccs1)[C@H](Cc1ccccc1)Nc1ccnc(NCC2CCCCC2)n1, c1cc(Nc2nc(-c3ccc(-c4csc(Nc5ccncc5)n4)cc3)cs2)ccn1, C=CCN(c1ccc(OC)cc1)S(=O)(=O)c1ccc(Cl)c(C(=O)Nc2cccc(C#N)c2)c1, Cn1cncc1C(=O)Nc1cccc(-c2ccc(-c3nc4ccccc4[nH]3)s2)c1, c1ccc2c(CNc3nc(NCC4CCCCC4)nc4nc[nH]c34)cccc2c1, CCC1N=C(N)N=C(N)N1OCc1cccc2ccccc12 (stereo not given), CC(C)c1ccc(CN2CCCCC(NC(=O)c3cc(-c4cccc(F)c4)cs3)C2)cc1 (stereo not given), COc1cc(C2CCN(CCCCNC(=O)c3ccc(NC(=O)c4ccc(Cl)c(Cl)c4)cc3)CC2)ccc1OC(C)C, CN(C)CC(=O)NCC(NCCCNc1cc(=O)c2ccccc2[nH]1)c1cc(Br)cc(Br)c1 (stereo not given), COc1cc(Cc2cnc(N)nc2N)ccc1OCC(=O)Nc1ccc(C)cc1, CCOc1c(CNCCCNc2cc(=O)c3ccccc3[nH]2)cc(I)cc1OC, COC(=O)Nc1cc(C(F)(F)F)ccc1N1CCCC(NS(=O)(=O)c2ccc(C(C)(C)C)cc2)C1 (stereo not given), CCCCCCCN1CC[C@@H](CCC(O)c2ccnc3ccc(OC)cc23)[C@@H](CC)C1 (stereo not given in full)

Source: PubChem BioAssay
